D1 ag = agonists of human D1 dopamine receptor; hit rate 1% among 360,000; activation, % at 2 µM; HEK293 T-REx D1 cells, calcium flux, agonist mode; P21728; AID 504660; in the data active = activation above about 30%; note: 0% is about no effect
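Tetracycline-induced HEK293 TREx D1 cells, force-coupled to calcium signalling, were dye-loaded with a no-wash calcium kit. Compound was pin-added after a 10 s baseline. Fluorescence was read kinetically at 1 cycle/s for 180 s, with calcium rises flagged as agonism.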
D1 antagonist = antagonists of human D1 dopamine receptor; P21728; HEK293 TREx D1 cells, calcium flux, dopamine EC80; stronger effect = lower value; activity change, negative = inhibition, % at 10 µM; hit rate 3.2% among 360,000; AID 504652; in the data active = activity change below about -30%; note: % is set by controls: 0 for no effect and ±100 for the full control effect
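Compound effects on dopamine-evoked calcium signalling were measured in tetracycline-induced HEK293 Trex D1 cells. Dopamine at EC80 followed a 180 s compound pre-read, and fluorescence was tracked kinetically for 180 s more.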
USP2a inh = inhibitors of human ubiquitin-specific protease USP2a | O75604 | USP2 core, Ub-CHOP2 coupled fluorogenic reporter, 485/531 | hit rate 0.01% among 330,000 | Potency, µM (titrated, usually from 38.3 µM), without a hit: top-dose activity change, negative = inhibition, usual class: inhibitors;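 note: potency is the fitted concentration of half-maximal effect; plate controls were DMSO wells for no effect and full inhibition by NEM control for full effect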
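Cell-free coupled assay: 10nM USP2 core preincubated 30min RT with compound in Tris-HCl pH 8.0/CaCl2/CHAPS buffer, then 25nM Ub-CHOP2 and 25nM reporter substrate; fluorescence (Ex 485/Em 531) read after 60min RT, normalized to NEM inhibition, concentration-response curves fitted.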
GALK inh = inhibitors of human galactokinase; P51570; Purified GALK, Kinase-Glo residual ATP luminescence; Potency, µM (top dose mostly 57.5 µM), for inactives: at the highest dose activity change, negative = inhibition, hits mostly inhibitors; hit rate 0.007% among 270,000; AID 1868; note: potency is the fitted concentration of half-maximal effect; % is set by controls: 0 for no effect and ±100 for the full control effect
Target sequence (P51570 whole entry, looked up): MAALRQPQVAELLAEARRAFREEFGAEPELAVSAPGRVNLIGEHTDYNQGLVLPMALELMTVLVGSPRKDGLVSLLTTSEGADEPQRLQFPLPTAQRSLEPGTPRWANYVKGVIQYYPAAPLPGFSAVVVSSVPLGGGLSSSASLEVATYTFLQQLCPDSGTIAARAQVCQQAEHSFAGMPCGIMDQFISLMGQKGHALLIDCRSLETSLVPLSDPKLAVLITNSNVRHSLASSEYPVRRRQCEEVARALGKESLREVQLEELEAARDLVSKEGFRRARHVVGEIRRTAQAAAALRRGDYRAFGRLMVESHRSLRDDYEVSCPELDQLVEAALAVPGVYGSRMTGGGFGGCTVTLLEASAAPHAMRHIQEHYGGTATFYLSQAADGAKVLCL
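Galactose (100 uM) and ATP (35 uM) were turned over by 5 nM GALK for 1 h at RT. Kinase-Glo Plus then converted the remaining ATP into a luminescent signal.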
Eya2 phos inh = blocks the phosphatase activity of human Eya2. O00167. recombinant Eya2, OMFP fluorescence dephosphorylation (OMFP is methylfluorescein phosphate). Potency, µM (highest dose often 76.9 µM), for inactives: at the top dose activity, negative = inhibition, hits mostly inhibitors. hit rate 0.006% among 330,000. AID 488837; note: potency is the fitted concentration of half-maximal effect; % is set by controls: 0 for no effect and ±100 for the full control effect
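Eya2 protein (added as 0.2 uM solution) was preincubated with compound for 10 min at ambient temperature in 50 mM HEPES pH 7.5, 50 mM NaCl, 5 uM MgCl2, 0.05% BSA, 1 mM DTT. OMFP (added at 50 uM) then reacted 10 min; fluorescence read at 485/525 nm.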
D1 PAM = enhances dopamine response at the human D1 receptor. P21728. HEK293 TREx D1 cells, calcium flux, dopamine EC20 potentiation. AID 504651. potentiation, % at 10 µM. hit rate 0.036% among 360,000; in the data active = potentiation above about 30%; note: 0% is about no effect
Active calls of the source: *; / = no result shown; ! = not confirmed by another sample. This is a sample that favours compounds with a hit; in the whole collection about 3.9% have one here. Unless noted, calls come from the whole dose curve; as a rule, active = well fitted inhibition curve with a large enough effect; inconclusive = small, poorly fitted or top-dose-only effect, or effect the other way; inactive = flat fitted curve, though single readings scatter.

SMILES	D1 ag	D1 antagonist	USP2a inh	GALK inh	Eya2 phos inh	D1 PAM
O=C(NCCn1ccc2ccccc21)c1cccc([N+](=O)[O-])c1	8	-37*	10%	0%	18%	-3
CCOC(=O)C1=C(C)NC(C)=C(C(=O)OCC)C1C(=O)OCC(=O)N(C)C	0	-60*	5%	5%	4%	-2
CCCCC1CC(CSc2ncn[nH]2)OC1=O (configuration not stated)	0	-36*	3%	6%	-2%	1
COc1ccc(NC(=O)Cn2c(=O)n(Cc3ccccc3)c(=O)c3sc4ccccc4c32)cc1	3	-30*	/	/	/	2
Cc1cccc(N2CCN(C(=O)CCCn3ncn4c(cc5occc54)c3=O)CC2)c1C	4	-25	/	/	/	-2
CCOc1ccc(CNC(=O)c2oc3c(c2C)-c2nn(Cc4cccc(Cl)c4)cc2CC3)cc1	-1	-11	/	/	/	3
O=C(CNc1cc([N+](=O)[O-])ccc1NCCO)Nc1cccc(S(=O)(=O)N2CCCCC2)c1	1	-5	2%	/	-7%	-6
O=C(CSc1nccc(=O)[nH]1)Nc1ccc2c(c1)OCCO2	1	-58*	1%	-2%	-9%	-1
COc1cccc(CNC(=O)CCCN2C(=O)CCn3nc(-c4cccn4C)cc32)c1	0	-4	/	/	/	-2
NC(=O)C1CCN(c2nc(-c3ccc(Br)cc3)cs2)CC1	1	-46*!	2%	2%	-10%	-2
CCOc1ccc(NC(=O)NC(=O)N(C(C)C)S(C)(=O)=O)cc1	4	-35*	-1%	-2%	-9%	-4
Cc1ccc(Cn2c3ccccc3c3cnn(CC(=O)N4CCCCCC4)c(=O)c32)cc1	1	29	/	/	/	-5
COc1ccc(C(CNC(=O)c2ccc(C)cc2)N2CCOCC2)cc1 (configuration not stated)	1	0	/	/	/	0
S=C(NCc1ccco1)N1CCN(c2ccccc2Cl)CC1	3	-33*	0%	3%	-5%	-9
COC1=C(OC)C(=O)C(CCCCCCCCCCO)=C(C)C1=O	26	-41*	5%	-2%	-23%	-2
O=C(Cn1c(=O)oc2cc(Cl)ccc21)Nc1cccc(C(F)(F)F)c1	27	-47*	/	/	/	-7
CCOCCCNc1nc2c(C)cccn2c(=O)c1/C=C1\SC(=S)N(C(C)CC)C1=O (configuration not stated)	114*	-7	19%	/	6%	0
O=C(N/N=C\c1ccncc1)c1ccccc1O	0	0	5%	1%	0%	-2
CCN(CCCC(=O)c1ccc(F)cc1)CCc1ccccc1	16	-36*	1%	0%	11%	-5
CCOC(=O)c1cc2c(=O)n3ccccc3nc2n(CC2CCCO2)c1=NC(=O)c1ccccc1OCC (configuration not stated)	-1	-18	/	/	/	1
COc1ccc(C(=O)Nc2sc3c(c2C(=O)O)CC(C)(C)OC3)cc1	-1	-12	6%	2%	4%	3
O=C(COC(=O)c1cnccn1)c1ccc(C2CCCCC2)cc1	3	-6	1%	0%	-14%	9
O=C(N1CCOCC1)N1CCN(c2nc(-c3ccc(F)cc3)cs2)CC1	1	-16	1%	-4%	-5%	3
Nc1nonc1-n1nnc(C(=O)N/N=C/c2ccoc2)c1CSc1ccc(Cl)cc1	0	-40*	1%	3%	-3%	-6
COc1ccc(CCNC(=O)c2ccc3c(c2)CCN3S(=O)(=O)c2ccccc2)cc1OC	4	-21	/	/	/	4
Cc1onc(-c2c(F)cccc2Cl)c1C(=O)NCc1ccccn1	3	-39*	1%	8%	7%	4
COc1ccc(NC(=O)c2n[nH]c(=O)c3ccccc23)cc1S(=O)(=O)N1CCCCC1	1	-39*	3%	0%	3%	-1
Cc1ccc(-c2c(C(=O)N3CCN(c4ccc(F)cc4)CC3)oc(=O)c3ccccc23)cc1	2	24	/	/	/	-1

Source: PubChem (National Center for Advancing Translational Sciences (NCATS))
